Screening results from PubChem BioAssay.
Rows were chosen to be rich in hits. Some 5.8% of all compounds tested hit in one or more screens of this group.
KB-V1 MDR tox: KB-V1 MDR subline cytotoxicity; KB-V1 MDR cells viability, CellTiter-Glo, 72 h; Potency, µM (titrated, usually from 46.1 µM), most hits filed as cytotoxic; 400,000 tested, 3.4% active; AID 1347076; note: % is set by controls: 0 for no effect and ±100 for the full control effect; nearly all actives have a fitted effect of over 60% in size
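Readout: CellTiter-Glo luminescence, 10 min after addition. Cells: KB-V1 MDR subline, 72 h at 37 degrees C with compound. Analysis: corrected, normalized data fitted to concentration-effect curves.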
ALOX12 inh: ALOX12 (human) lipoxygenase inhibition; P18054; purified 12hLO, xylenol orange hydroperoxide absorbance; Potency, µM (titrated, usually from 108 µM), for inactives: at the top dose activity change, negative = inhibition, actives largely listed as inhibitors; 580,000 tested, 1.1% active; note: % is set by controls: 0 for no effect and ±100 for the full control effect
Target sequence (P18054 whole entry, looked up): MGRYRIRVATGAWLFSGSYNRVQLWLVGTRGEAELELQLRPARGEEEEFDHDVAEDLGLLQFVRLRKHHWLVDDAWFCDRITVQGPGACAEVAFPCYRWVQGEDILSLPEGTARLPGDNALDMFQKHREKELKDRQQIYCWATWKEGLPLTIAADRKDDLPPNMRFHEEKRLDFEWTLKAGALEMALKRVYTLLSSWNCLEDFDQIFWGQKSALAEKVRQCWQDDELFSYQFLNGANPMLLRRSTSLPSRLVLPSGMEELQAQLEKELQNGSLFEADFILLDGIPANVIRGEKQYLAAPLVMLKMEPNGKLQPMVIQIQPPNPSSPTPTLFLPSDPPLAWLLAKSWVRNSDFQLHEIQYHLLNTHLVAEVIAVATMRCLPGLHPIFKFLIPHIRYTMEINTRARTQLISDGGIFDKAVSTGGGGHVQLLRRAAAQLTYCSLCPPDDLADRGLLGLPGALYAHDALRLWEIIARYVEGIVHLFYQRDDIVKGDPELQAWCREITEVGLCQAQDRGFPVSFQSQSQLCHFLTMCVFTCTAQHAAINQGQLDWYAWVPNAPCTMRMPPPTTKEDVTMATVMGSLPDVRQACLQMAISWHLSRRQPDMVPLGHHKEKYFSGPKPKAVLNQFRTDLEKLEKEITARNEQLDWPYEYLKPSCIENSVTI
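Hydroperoxide product was detected by ferrous iron/xylenol orange as the 573 to 405 nm absorbance ratio. Arachidonic acid at 40 uM (final) was turned over for 30 min at room temperature by 150 nM human 12hLO, pH 7.0 Hepes buffer, after 15 min compound preincubation.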
KB-3-1 cytotox: KB-3-1 parental cell cytotoxicity. KB-3-1 viability, CellTiter-Glo ATP luminescence, 72 h. Potency, µM (titrated, usually from 46.1 µM), actives largely listed as cytotoxic. 400,000 tested, 1.4% active; note: % is set by controls: 0 for no effect and ±100 for the full control effect; nearly all actives have a fitted effect of over 60% in size
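Viability of parental KB-3-1 cells, measured by CellTiter-Glo luminescence, followed a 72 h incubation at 37 °C with pinned compounds in phenol-red-free DMEM containing 10% FBS.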
MCF10A rereplic: inducers of DNA re-replication in MCF 10A breast cells. Potency, µM (highest dose often 46.1 µM), without a hit: top-dose activity, positive = re-replication, most hits filed as activators. AID 624296. 350,000 tested, 2.9% active. MCF 10A DNA re-replication, Hoechst nuclear intensity, 48 h; note: % of control where 0% means no effect; nearly all actives have a fitted effect of over 50% in size
PINK1 expr mod: PINK1 expression modulation | 410,000 tested, 0.2% active | Potency, µM (titrated, usually from 76.6 µM), inactives show at the top dose activation (PINK1 increase), hits mostly activators | PINK1 immunofluorescence, high-content cytometry, 24 h; active = well fitted activation curve with a large enough effect; inconclusive = small, poorly fitted or top-dose-only effect; cell line not stated here; note: % of control where 0% means no effect; nearly all actives have a fitted effect of over 65% in size
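Stable cell line treated 24 h with compounds at 5 concentrations (CCCP controls), then fixed and immunostained for PINK1 plus nuclear and cell stains; PINK1 immunofluorescence quantified by laser-scanning microplate cytometry.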
SW480 rereplic: DNA re-replication induction in SW480 cells. Potency, µM (series often up to 46.1 µM), inactives show top-dose re-replication activation, most hits filed as activators. SW480 DNA re-replication, Hoechst DNA content imaging, 48 h. 340,000 tested, 1.8% active; note: % of control where 0% means no effect; nearly all actives have a fitted effect of over 55% in size
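Treated cells incubate 48 hr (37 C, 5% CO2), are stained 40 min with Hoechst, and nuclear fluorescence is enumerated; a rise in nuclei with high DNA signal marks re-replication.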
* hit, by the source's call; i = inactive; ? = inconclusive; . = no result shown; [ ] = another dose, or the depositor's remark. Unless noted, calls come from the whole dose curve; as a rule, active = well fitted curve in the direction sought with a large enough effect; inconclusive = small, poorly fitted or top-dose-only effect, or another doubt; inactive = no such curve, though single readings can be large; an effect the other way counts as inactive or inconclusive. Potency is the fitted concentration of half-maximal effect.

SMILES	KB-V1 MDR tox	ALOX12 inh	KB-3-1 cytotox	MCF10A rereplic	PINK1 expr mod	SW480 rereplic
NC(=O)C1CCN(C(=O)COC(=O)c2cc3ccccc3[nH]2)CC1	.	6%	.	.	.	.
COC(=O)c1ccc(C(=O)NC2CCCc3c2cnn3-c2cc(F)cc(F)c2)nc1 (stereo unspecified)	10µM*	-14%	?	2.9µM*	5%	6.5µM*
CN(C(=O)CSc1nc2ccccc2c(=O)n1CCc1cccs1)c1ccccc1	.	0%	.	.	.	.
CCCC(C)NC(=O)c1cnn(-c2ccccc2F)c1-n1cccc1 (stereo unspecified)	.	19%	.	.	.	.
O=S(=O)(Nc1cc(Cl)ccc1-n1cncn1)c1cc(Br)ccc1Br	i	?	?	?	16µM*	-9%
CC(C)c1nnc(NC(=O)C2c3ccccc3Oc3ccccc32)s1	i	-16%	i	28%	-1%	0%
Cc1ccccc1Nc1nc(N)nc(COC(=O)c2cccc(S(=O)(=O)N(C)C)c2)n1	18µM*	-21%	i	?	3%	2%
CC(=O)NC(c1cccs1)c1cc([N+](=O)[O-])c2cccnc2c1O (stereo unspecified)	i	?	?	?	19%	?
Cc1ccc(CNCC(O)(c2ccccc2)c2ccc(Cl)cc2)cc1 (stereo unspecified)	?	0%	i	26%	5%	?
Cc1cc(C)c2c(c1)-c1c(ssc1=S)C(C)(C)N2C(=O)CSc1nncn1C	23µM*	?	21µM*	?	-3%	-4%
NC(N)=NN=C(c1ccc(F)cc1)c1ccc(C(F)(F)F)cc1	?	?	3.7µM*	?	-3%	6.5µM*
O=C(CCCCCn1c(=S)[nH]c2ccc(N3CCOCC3)cc2c1=O)NCc1ccccc1	i	-3%	i	22%	24%	-3%
O=C(N/N=C/C(Cl)=C\c1ccccc1)C1CC1	.	0%	.	.	.	.
CCOC(=O)c1cnc(-n2nc(C)cc2C)nc1Nc1ccc(C)cc1	1µM*	-1%	i	6%	6%	-7%
O=c1[nH]c2cc3c(cc2cc1C(c1nnnn1Cc1ccccc1)N1CCCc2ccccc21)OCO3 (stereo unspecified)	i	-29%	?	3.7µM*	11%[38.3 µM]	17%
Cc1onc(-c2ccccc2)c1C(=O)OCc1nnc(-c2ccc([N+](=O)[O-])cc2)o1	15µM*	9%	i	11%	1%	-5%
CCOc1ccc(/C=N/NC(=O)c2[nH]c3ccc(C)cc3c2C)cc1	i	0%	i	?	12%	27%
COc1ccc(-c2oc3ccc(N4CCOCC4)cc3c2C#CCO)cc1	?	?	?	18µM*	2%	?
C=CCN1C(=O)NC(c2ccccc2)(C(F)(F)F)S/C1=C(\C#N)c1nnc(N2CCOCC2)n1-c1ccccc1 (stereo unspecified)	?	-3%	i	21µM*	0%	-15%
O=C1CSc2sc(=S)sc2SC1	.	5µM*	.	.	.	.
Cc1ccc(OC(C)C(=O)Nc2ccc3oc(C)nc3c2)cc1 (stereo unspecified)	.	-6%	.	.	.	.
CC1CCCCN1S(=O)(=O)c1ccc(NC(=O)c2cccs2)cc1 (stereo unspecified)	?	10%	i	21µM*	.	21%
Cc1nc2c3c(C)c(C)n(Cc4ccccc4)c3ncn2n1	.	0%	.	.	.	.
CCOc1ccc(CCNC(=O)c2cccc(S(=O)(=O)N3CCOCC3)c2)cc1OCC	i	-2%	i	2%	1%	-5%
COc1ccc2nc(SCC(=O)NC3CCCc4ccccc43)[nH]c2c1 (stereo unspecified)	18µM*	-8%	?	-1%	0%	-2%
SMILES	KB-V1 MDR tox	ALOX12 inh	KB-3-1 cytotox	MCF10A rereplic	PINK1 expr mod	SW480 rereplic
O=C(CN1CCN(C(=O)c2nn(Cc3ccccc3)c(=O)c3ccccc23)CC1)N1CCOCC1	.	-1%	.	.	.	.
C/C(=N\NC(=O)c1cc(C2CC2)nc2ccccc12)c1ccc(O)cc1O	i	-4%	?	14%	0%	1.5µM*
COc1cc(CNCCN2CCOCC2)ccc1OCc1ccc(Cl)cc1	i	?	?	?	0%	?
Cc1ccc(NC(=O)CN2C(=O)NC(c3ccc(Cl)cc3)C3=C2COC3=O)cc1 (stereo unspecified)	.	11µM*	.	.	.	.
CN(c1ccc(C(=O)NC2CCCCC2)cc1)S(=O)(=O)c1ccccc1	?	i	i	?	0%	0%
Nc1nc(CCl)nc(Nc2ccccc2)n1	?	0%	?	?	-1%	6.5µM*
COc1ccccc1C(=O)NCc1ccc(-c2nc3ncccc3o2)cc1	.	-27%	.	.	.	.
Cc1ccc(NC(=O)c2ccc(S(=O)(=O)N3CCCCCC3)cc2)nc1	?	-24%	i	5%	-1%	3%
CCC(C)Nc1nc(-c2ccccn2)nc2ccccc12 (stereo unspecified)	?	19%	15µM*	0%	22%	6%
CC(=O)N1CCC2(CC1)NC(=O)N(c1ccccc1)N2	i	?	i	7%	-1%	8%
Cn1c(=O)c2c(-c3ccccc3)n(C3CCCCC3)cc2n(C)c1=O	21µM*	?	i	-1%	2%[38.3 µM]	-5%
CCN1/C(=C\c2ccc3cc(C)ccc3[n+]2CC)Sc2cc(C)c(C)cc21	i	25µM*	?	?	?	2%
CSCCC(NC(=O)COc1ccccc1)C(=O)N(C)CC(=O)Nc1ccc(Cl)cc1 (stereo unspecified)	3.7µM*	?	i	5%	0%	5%
CC1Cc2ccccc2N1C(=O)CSc1nc2c(c(=O)n(C)c(=O)n2C)n1Cc1ccc(F)cc1 (stereo unspecified)	1.8µM*	77%	i	0%	13%	-4%
CCCNC(=O)c1ccc(NC(=O)c2ccc(Cl)cc2)cc1	.	19%	.	.	.	.
N#Cc1nc(-c2ccccc2Cl)oc1NC1CCCCC1	.	-11%	.	.	.	.
COc1ccccc1-c1cc(C(=O)Nc2cccnc2)no1	?	-4%	0.16µM*	?	?	0.52µM*
CN1C/C(=C/c2ccsc2)C(=O)/C(=C/c2ccsc2)C1	?	-18%	?	18µM*	6%	3.3µM*
